Hits are enriched below; roughly 3.4% of the tested compounds scored in any of these assays.
MITF primary = blocks human microphthalmia-associated transcription factor; O75030; AlphaScreen MITF homodimerization, bead proximity signal; inhibition, % at 2.6 µM; 0.91% of 650,000 active; in the data active = inhibition above about 50%
Target sequence (O75030 whole entry, looked up): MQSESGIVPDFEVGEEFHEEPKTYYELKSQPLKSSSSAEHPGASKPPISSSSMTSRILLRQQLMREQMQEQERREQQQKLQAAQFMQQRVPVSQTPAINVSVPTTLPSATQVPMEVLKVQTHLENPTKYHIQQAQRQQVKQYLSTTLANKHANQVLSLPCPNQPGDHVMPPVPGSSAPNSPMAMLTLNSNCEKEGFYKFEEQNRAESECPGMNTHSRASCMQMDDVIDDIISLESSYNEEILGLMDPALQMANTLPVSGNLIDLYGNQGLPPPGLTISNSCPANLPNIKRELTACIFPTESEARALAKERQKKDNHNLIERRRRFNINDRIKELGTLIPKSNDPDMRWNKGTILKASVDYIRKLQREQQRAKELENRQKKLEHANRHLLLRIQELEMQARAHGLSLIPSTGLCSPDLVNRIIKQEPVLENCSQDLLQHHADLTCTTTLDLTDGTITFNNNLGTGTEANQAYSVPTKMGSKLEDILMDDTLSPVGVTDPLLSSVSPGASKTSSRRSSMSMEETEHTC
TEAD-YAP inh = TEAD-YAP interaction inhibition | AID 1259422 | 1.4% of 640,000 active | HEK-TIYL cells, TEAD-Gal4/YAP UAS-luciferase luminescence | inhibition, % at 9.12 µM; in the data active = inhibition above about 32%
FBW7 act = activators of human E3 ligase FBW7 | Q969H0 | AlphaScreen FBW7–phospho-cyclin E peptide binding, activator screen | normalized activity (activation), % at 26.1 µM | 0.13% of 650,000 active; in the data active = normalized activity above about 1.9%;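 note: purified mutant Fbw7 with reduced substrate affinity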
GPR151 ag = activators of human GPR151 | 1% of 650,000 active | activation, % at 11.2 µM | PathHunter beta-arrestin GPR151 cells, luminescence | AID 1508602; in the data active = activation above about 4.9%
GPR151 confirm = human GPR151 activation, confirmation screen | shares compounds with GPR151 ag | GPR151 PathHunter beta-arrestin cells, luminescence, 90 min; % of EA-reagent control over plate median | activation, % at 11.2 µM | 6,700 tested, under 10 active | AID 1508609;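 active = mean percent activation across replicates above the confirmation screen cutoff of 4.91%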
GPR119 counter = activates human GPR119 in a GPR151 counter-screen; shares compounds with GPR151 ag; GPR119 PathHunter beta-arrestin cells, luminescence, 90 min; 0 = compound-well median, 100 = enzyme-acceptor control; 0.3% of 6,700 active; activation, % at 11.2 µM;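 active = mean percent activation in the counterscreen above 29.09%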;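 note: counterscreen on off-target GPR119 to flag nonselective hits from the GPR151 activator screen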
Numbers stand for hits; i = inactive; nt = no result shown; ! = a repeat was not active.

SMILES | MITF primary | TEAD-YAP inh | FBW7 act | GPR151 ag | GPR151 confirm | GPR119 counter
CN(CC(=O)c1ccc2cc[nH]c2c1)Cc1ccccc1 | i | i | i | 5.3 | i | i
O=S(=O)(c1ccc(C2Nc3ccc(F)cc3C3C=CCC32)cc1)N1CCOCC1 (stereo unspecified) | i | i | i | i | nt | nt
CC(C)CCNC(=O)c1noc2c1COc1ccccc1-2 | i | i | i | 6.6 | i | i
CC(=O)C1C2=C(CC(C)(C)CC2=O)OC2=C1C(=O)CC(C)(C)C2 | i | i | i | 6.7 | i | i
N#CC1=C(N)Oc2n[nH]c(-c3cccc([N+](=O)[O-])c3)c2C1c1ccc(Cl)c(Cl)c1 (stereo unspecified) | i | i | i | 7.9 | i | i
CCC(C)CN1CCc2nnc(CNC(=O)COc3ccccc3)n2CC1 (stereo unspecified) | i | i | i | i | nt | nt
CC1Cc2ccccc2N1C(=O)c1ccc2c(c1)OCO2 (stereo unspecified) | i | i | i | i | nt | nt
CC(c1ccccc1)N1C(=O)CC(Nc2ccc(N3CCOCC3)cc2)C1=O (stereo unspecified) | i | i | i | 7.2 | i | i
COc1ccc(CN2CCN(C(=O)c3cccnc3)CC2)c(OC)c1 | i | i | i | i | nt | nt
COc1ccc(O)c(C2=Nc3ccccc3N=C(c3cccc(Br)c3)C2)c1 | i | i | i | 5.5 | i | i
Cc1cc(C)cc(NC(=O)C(C)N2C(=O)c3ccccc3C2=O)c1 (stereo unspecified) | i | i | i | i | nt | nt
CC1=C(C)/C(=N/OC(=O)c2ccc(C)cc2)C=CC1=O | i | i | i | 7.0 | i | i
CC(C)(C)c1ccc(-c2n[nH]c(=S)n2-c2ccccc2)cc1 | i | i | i | 5.1! | i | i
O=C(CN1CCN(CCO)CC1)N1c2ccccc2Sc2ccc(C(F)(F)F)cc21 | i | i | i | i | nt | nt
Cc1ccc(Nc2nc(-c3ccncc3)cs2)c(C)c1 | i | i | i | i | nt | nt
COC(=O)COc1ccc(S(=O)(=O)Nc2ccc(NC(C)=O)cc2)cc1C | i | i | i | 6.2 | i | i
N#Cc1ccc(C(=O)C(=O)c2ccccc2)cc1C#N | i | i | i | i | nt | nt
O=C(Nc1cccc(C(=O)N2CCN(c3ccc(F)cc3)CC2)c1)c1ccccc1 | i | i | i | 5.6 | i | i
O=C(O)c1cc(Cl)c(Cl)cc1C(=O)Nc1cccc2ccccc12 | i | i | i | i | nt | nt
Cc1cc(NC(=O)COC(=O)c2ccc([N+](=O)[O-])o2)n(-c2ccccc2)n1 | i | i | i | i | nt | nt
Cc1ccc(CCC(=O)Nc2ccc([N+](=O)[O-])cc2Cl)o1 | i | i | i | 5.2 | i | i
O=C(O)CCC(=O)NCc1cccnc1 | i | i | i | 7.5 | i | i
O=C(NC1CC1)c1cc(=O)[nH]c2ccc(Br)cc12 | i | i | i | 6.2 | i | i
Cc1noc(/C=C/C=C/c2ccccc2)c1[N+](=O)[O-] | i | i | i | i | nt | nt
Cc1cc(OCC(=O)Nc2cccnc2)cc(C)c1Br | i | i | i | i | nt | nt
SMILES | MITF primary | TEAD-YAP inh | FBW7 act | GPR151 ag | GPR151 confirm | GPR119 counter
Cc1cccc(NC(=S)N(Cc2ccccc2)Cc2cccs2)c1 | i | i | i | i | nt | nt
CCCCOc1ccc(NC(=O)C(=O)NC)cc1 | i | i | i | i | nt | nt
CCC(C(=O)NCCOC)n1nc(C)n2c(cc3occc32)c1=O (stereo unspecified) | i | i | i | i | nt | nt
CC1Sc2cc(S(=O)(=O)CCC(=O)NC3CCCC(C)C3C)ccc2NC1=O (stereo unspecified) | i | i | i | 5.1 | i | i
COc1ccc(N2CCN(C3CCCN(C(=O)CCN4CCCCO4)C3)CC2)cc1 (stereo unspecified) | i | i | i | 5.3 | i | i
C=CCOc1c(Br)cc(CNCCO)cc1OC | i | i | i | 6.7 | i | i
CCOC(=O)c1c(C)n(C)c2ccc(OCC#N)cc12 | i | i | i | 7.1 | i | i
CCCCc1ccc(NS(=O)(=O)c2ccc(OCC(=O)OC)cc2)cc1 | i | i | i | 5.2 | i | i
CCC(C)NCCOc1ccccc1I (stereo unspecified) | i | i | i | 5.4 | i | i
Cc1ccc(NC(=O)Nc2nnc(N3CCCCC3)s2)c(C)c1 | i | i | i | 7.4 | i | i
CC(C)(C)c1ccc(NS(=O)(=O)c2ccc(Cl)s2)cc1 | i | i | i | i | nt | nt
CCCCCCc1c(C)c2ccc(OC(C)C(=O)OC)cc2oc1=O (stereo unspecified) | i | i | i | 5.7 | i | i
CCCOc1ccc(C2C(C(=O)OC3CCCCC3)=C(C)NC3=C2C(=O)CCC3)cc1OC (stereo unspecified) | i | i | i | 7.2 | i | i
CCCCNC(=O)c1ccc(Cn2c(=S)[nH]c3cc4c(cc3c2=O)OCO4)cc1 | i | i | i | i | nt | nt
CCOC(=O)C(CC1=CNC2C=CC=CC12)NC(=O)CN1C(=O)c2ccccc2C1=O (stereo unspecified) | i | i | i | 7.7 | i | i
CCCS(=O)(=O)N1CCCc2ccc(NS(=O)(=O)c3cc(C)ccc3C)cc21 | i | i | i | i | nt | nt
CN(C(=O)CSc1nccc(=O)[nH]1)C1CCCCC1 | i | i | i | i | nt | nt
CCOC(=O)CN(C)Cc1ccc(OC)cc1OC | i | i | i | i | nt | nt
O=C(Nc1ccc(CN2CCOCC2)cc1)c1ccc(OCc2ccccc2)cc1 | i | i | i | i | nt | nt
C=CCNC(=O)C1CC(=O)c2sc(NC(=O)CC(C)CC)nc2C1 (stereo unspecified) | i | i | i | i | nt | nt
CC1=C(C(=O)Nc2ccccn2)C(c2ccccc2)n2nc(-c3ccccc3)nc2N1 (stereo unspecified) | i | i | i | i | nt | nt
Cc1ccc2[nH]c(=O)c(CN(CC3COCCO3)S(=O)(=O)c3ccc(F)cc3)cc2c1 (stereo unspecified) | i | i | i | 5.3 | i | i
COc1ccc(C2C(C#N)=C(N)N(c3cccc(C(F)(F)F)c3)C3=C2C(=O)CC(C)(C)C3)cc1OC (stereo unspecified) | i | i | i | i | nt | nt
O=C(CC1(c2ccccc2)CC(=O)N(Cc2cccnc2)C1=O)N1CC[C@@H]2CCCC[C@H]2C1 (stereo partly specified) | i | i | i | 9.5 | i | i
O=S(=O)(NCC(c1ccco1)N1CCN(c2ccc(F)cc2)CC1)c1ccc(F)cc1 (stereo unspecified) | i | i | i | i | nt | nt
SMILES | MITF primary | TEAD-YAP inh | FBW7 act | GPR151 ag | GPR151 confirm | GPR119 counter
CC1(C)NC(=O)N(CCOCCOc2ccc3ccccc3c2Br)C1=O | i | i | i | 5.5 | i | i
CSc1nc2ccccc2c(=O)n1C1CCCCC1 | i | i | i | 5.3 | i | i
COc1cccc(NC(=O)c2cc3c(=O)n4ccccc4nc3n(CC(C)C)c2=N)c1 | i | i | i | 5.0 | i | i
NC(=O)c1c(NC(=O)CN(C(=O)c2cccs2)C2CCCC2)sc2c1CCCC2 | i | i | i | i | nt | nt
Nc1ncc(-c2ccncc2)nc1NCc1ccccc1 | i | i | i | i | nt | nt
Cc1cc(Nc2ccc3c(c2)OCO3)nc(Nc2ccc(N3CCOCC3)cc2)n1 | i | 93 | i | 10.0 | i | 71
COc1cc(C2C(C(=O)OCc3ccccc3)=C(C)NC3=C2C(=O)CCC3)ccc1O (stereo unspecified) | i | i | i | 5.5 | i | i

Assay outcomes (PubChem BioAssay)
